Each compound was assayed against Luciferin 4-monooxygenase (Photinus pyralis) (UniProt P08659) (assay: firefly luciferase enzyme inhibitors, primary screen, biochemical, luminescence, purified enzyme, 2006 set (AID 1141;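 further: cell-free assay with purified firefly luciferase at 100 ng per well in PBS; test concentration not given here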)). Settings: SteadyGlo luminescence, 30 min, higher = more signal, called active from +8 up or from −8 down.
Sequence of Luciferin 4-monooxygenase (Photinus pyralis) (P08659 whole entry, looked up): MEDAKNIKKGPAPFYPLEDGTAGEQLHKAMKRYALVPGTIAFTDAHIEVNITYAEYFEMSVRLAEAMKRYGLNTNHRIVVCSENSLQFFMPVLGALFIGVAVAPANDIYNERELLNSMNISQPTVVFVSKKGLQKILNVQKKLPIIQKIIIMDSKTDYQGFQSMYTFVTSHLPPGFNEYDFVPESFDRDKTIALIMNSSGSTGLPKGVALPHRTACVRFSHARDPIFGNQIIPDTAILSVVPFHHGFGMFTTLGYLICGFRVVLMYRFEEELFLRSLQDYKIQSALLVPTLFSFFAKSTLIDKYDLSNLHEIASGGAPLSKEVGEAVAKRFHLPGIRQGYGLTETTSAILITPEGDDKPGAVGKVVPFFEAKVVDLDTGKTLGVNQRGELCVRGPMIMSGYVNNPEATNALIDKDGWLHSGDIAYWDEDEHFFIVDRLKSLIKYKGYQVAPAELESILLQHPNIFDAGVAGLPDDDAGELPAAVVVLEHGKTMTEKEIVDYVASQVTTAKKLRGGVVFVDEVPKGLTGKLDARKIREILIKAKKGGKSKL

z-score, inactive:
COCC#Cc1ccc([C@@H]2N[C@H](C(=O)O)CC[C@H]2C)cc1 -1.77
C#CCCCON=C1[C@H]2CCn3c(=O)n([C@@H](CC)c4ccccc4)c(=O)n3[C@H]2[C@H](O)[C@@H]2O[C@H]12 -0.0508
O=C1CCCC=C1C(O)C1CCCCC1 (stereo unspecified) -0.376
C[C@@H](c1ccccc1)N1C(=O)[C@H]2[C@H]3[C@H](O)[C@H](O)CC(=NOC[C@@H](O)COCc4ccco4)[C@H]3CC[C@H]2C1=O 0.997
CCOC(=O)[C@H](CC(C)C)NC(=O)CCC1CC(OC(=O)NCCc2ccc(F)cc2)CC2(CCCC(COC(=O)NCc3cccc4ccccc34)O2)O1 (stereo partly specified) 0.6
COC(=O)[C@H](C)NC(=O)CCC1CC(OC(=O)NCCc2ccc(F)cc2)CC2(CCCC(COC(=O)NCCc3ccccc3OC)O2)O1 (stereo partly specified) 0.484
CCOC(=O)CCN1C(=O)[C@H]2[C@H]3[C@H](O)[C@H](O)CC(=NOCC(C)C)[C@@H]3CC[C@H]2C1=O 0.826
CC[C@@H](c1ccccc1)n1c(=O)n2n(c1=O)[C@H]1[C@H](O)[C@@H]3O[C@@H]3C(=NOCc3ccccc3)[C@H]1CC2 0.0145
COc1ccc(O[C@H]2C=C[C@@H](c3ccccc3)O[C@@H]2CON=C(C)CCN2CCCc3nc(C)c(C)cc32)cc1 0.715
COC(OC)[C@@H](C)[C@H](OC)[C@@H](C)[C@H](OC)c1ccccc1 -1.67
CC(CCN1CCc2nc(-c3ccccc3)c(-c3ccccc3)cc2C1)=NO[C@@H](C)c1cc(-c2c(C)cc(C)cc2C)no1 0.618

From PubChem BioAssay
